Screening results from PubChem BioAssay.
Sampled rows, rich in hits. Any-hit rate of the full collection: about 4.5%.
GAA850 FXN act: frataxin GAA850 promoter activation; HEK293 lucGAA850 FXN promoter luciferase reporter, 24 h; percent of 10 µM SAHA response; activation, % at 6 µM; 360,000 tested, 0.56% active; AID 540364;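 active = activation above the average of all compounds screened plus 3 SD, cutoff fixed separately per campaign, cut at about 7.5% in these data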;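 also: 0% = DMSO wells and 100% = 10 µM SAHA wells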
DAX1 inh-1: inhibitors of DAX1 repression of SF-1 activated StAR promoter | 370,000 tested, 1.1% active | HEK293T StAR-luciferase reporter, SF-1/DAX-1 repression relief | inhibition, % at 6.8 µM;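 active = inhibition above the mean over all tested compounds plus 3 SD, cut at about 3.6% in these data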;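 also: 0% = DAX-1 cells with DMSO and 100% = cells lacking DAX-1 with DMSO; higher inhibition means more luminescence from relief of DAX-1 repression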
DAX1 inh-2: inhibits human nuclear receptor DAX1; P51843; HEK293 Gal4-DAX1 luciferase reporter, luminescence; inhibition, % at 6.75 µM; 340,000 tested, 0.99% active; AID 504766;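 active = inhibition above the mean over all tested compounds plus 3 SD, cut at about 4.2% in these data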;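 also: 0% = DAX1-transfected cells with DMSO and 100% = empty-vector control cells with DMSO; inhibition shows as a rise in luminescence from relieved DAX1 repression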
Target sequence (P51843 207-470 limits assumed): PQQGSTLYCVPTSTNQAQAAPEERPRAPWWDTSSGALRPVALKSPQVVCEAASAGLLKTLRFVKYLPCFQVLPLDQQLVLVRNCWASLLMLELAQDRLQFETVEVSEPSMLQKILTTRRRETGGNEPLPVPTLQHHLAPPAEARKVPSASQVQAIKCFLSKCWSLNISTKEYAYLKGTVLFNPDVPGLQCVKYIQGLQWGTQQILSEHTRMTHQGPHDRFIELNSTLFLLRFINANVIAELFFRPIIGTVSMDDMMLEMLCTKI
hgDAF12 agonist: agonists of H. glycines DAF-12 nuclear receptor. 370,000 tested, 1.8% active. HEK293 GAL4-hgDAF12 UAS-luciferase reporter, agonist luminescence; normalized to butyrate control. activation, % at 6.8 µM;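 active = activation above a cutoff set at the mean of all screened compounds plus 3 SD, cut at about 10% in these data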;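 also: 0% = DMSO wells and 100% = sodium butyrate wells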
hcDAF-12 act: activators of H. contortus DAF-12 nuclear receptor; activation, % at 6.8 µM; AID 652067; 370,000 tested, 1.4% active; HEK293 hcDAF-12 lit1-tk-luc reporter, luminescence; 0% DMSO, 100% Δ7-dafachronic acid;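 active = activation above the mean of all tested compounds plus 3 SD, cut at about 5.5% in these data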;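 also: 100% = response to 3 µM Δ7-dafachronic acid high control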
ssDAF12 agonist: activates DAF-12 receptor from parasite S. stercoralis. HEK293 ssDAF-12/GRIP1 lit1-tk-luc reporter, luminescence; % of 3 µM dafachronic acid response. activation, % at 6.8 µM. AID 652126. 370,000 tested, 1% active;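 active = activation above the mean over all tested compounds plus 3 SD, cut at about 0.9% in these data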;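 also: 0% = DMSO-only wells and 100% = 3 µM delta7-dafachronic acid wells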
* marks the source's active call; other numbers are inactive results.

Results for CC1Cc2ccccc2N1C(=O)c1ccc(Br)o1 (stereo unspecified) ?
GAA850 FXN act: 4; DAX1 inh-1: 3; DAX1 inh-2: 2; hgDAF12 agonist: 8; hcDAF-12 act: 3; ssDAF12 agonist: 0

Results for CC(=O)[C@@H]1[C@@H](C(=O)c2ccc(F)cc2)[C@]2(C(=O)Nc3ccccc32)[C@H]2C=Cc3cc(F)ccc3N12 ?
GAA850 FXN act: 0; DAX1 inh-1: 0; DAX1 inh-2: -1; hgDAF12 agonist: -1; hcDAF-12 act: 3; ssDAF12 agonist: 1.5*

How did CSc1nc2c(C)c(C)c(C)c(C)c2[nH]1 do in these assays?
GAA850 FXN act: -1; DAX1 inh-1: 0; DAX1 inh-2: 5.1*; hgDAF12 agonist: 4; hcDAF-12 act: -2; ssDAF12 agonist: -1

What do the screens show for `Cc1ccccc1SCC(=O)OCC(=O)Nc1sccc1C(N)=O`?
GAA850 FXN act: 2; DAX1 inh-1: 0; DAX1 inh-2: 0; hgDAF12 agonist: 2; hcDAF-12 act: -2; ssDAF12 agonist: -1

Results for CCN1C(=O)c2cccc3c(S(=O)(=O)Nc4ccccn4)ccc1c23 ?
GAA850 FXN act: 4; DAX1 inh-1: 1; DAX1 inh-2: 6.7*; hgDAF12 agonist: -1; hcDAF-12 act: 3; ssDAF12 agonist: 0

How did O=C(C=Cc1cccs1)c1cccs1 do in these assays?
GAA850 FXN act: 4; DAX1 inh-1: 0; DAX1 inh-2: 0; hgDAF12 agonist: 5; hcDAF-12 act: -1; ssDAF12 agonist: 0

Results for Cc1c(Cc2ccccc2)c(=O)oc2cc(OC(C)C(=O)NCC3CCC(C(=O)O)CC3)c(Cl)cc12 (stereo unspecified) ?
GAA850 FXN act: 0; DAX1 inh-1: 0; DAX1 inh-2: 4.6*; hgDAF12 agonist: 0; hcDAF-12 act: -2; ssDAF12 agonist: -2

How did Cc1ccc2nc(NC(=O)c3ccc(-c4nc5ccccc5s4)s3)sc2c1 do in these assays?
GAA850 FXN act: -8; DAX1 inh-1: -3; DAX1 inh-2: 0; hgDAF12 agonist: -9; hcDAF-12 act: -3; ssDAF12 agonist: -2

Results for Cc1ccc(NC(=O)c2cc3ccccc3o2)cc1S(=O)(=O)N(C)C ?
GAA850 FXN act: 6; DAX1 inh-1: 1; DAX1 inh-2: 3; hgDAF12 agonist: 11*; hcDAF-12 act: 3; ssDAF12 agonist: 0

Results for COc1ccc2c(c1)OC[C@H]1[C@H]2N2C(=O)CN(Cc3ccc(C)cc3)C(=O)[C@@]2(C)[C@H]1c1ccccc1 ?
GAA850 FXN act: 1; DAX1 inh-1: 1; DAX1 inh-2: 0; hgDAF12 agonist: 0; hcDAF-12 act: -2; ssDAF12 agonist: -2

Results for Cc1ncc(CCl)c2c1OC(C)(C)OC2 ?
GAA850 FXN act: 1; DAX1 inh-1: 0; DAX1 inh-2: 1; hgDAF12 agonist: 1; hcDAF-12 act: 1; ssDAF12 agonist: -1

What do the screens show for `Fc1cccc(NCc2cn3ccccc3n2)c1`?
GAA850 FXN act: 4; DAX1 inh-1: 4; DAX1 inh-2: 1; hgDAF12 agonist: 11*; hcDAF-12 act: 4; ssDAF12 agonist: 1

What do the screens show for `COc1ccc(CN2CCC(Cc3ccccc3)CC2)c(C)c1C`?
GAA850 FXN act: -1; DAX1 inh-1: 0; DAX1 inh-2: 4.3*; hgDAF12 agonist: 5; hcDAF-12 act: -2; ssDAF12 agonist: -2

What do the screens show for `CC(=O)N(C)c1ccc(N=NC2C(=O)N(C(N)=S)N=C2C)cc1` (stereo unspecified)?
GAA850 FXN act: 2; DAX1 inh-1: 3; DAX1 inh-2: 5.3*; hgDAF12 agonist: 12*; hcDAF-12 act: 4; ssDAF12 agonist: 0

Results for On1ccccc1=S ?
GAA850 FXN act: -15; DAX1 inh-1: -7; DAX1 inh-2: -5; hgDAF12 agonist: -12; hcDAF-12 act: -6; ssDAF12 agonist: -3

How did O=C(Nc1cc(-c2ccccc2)[nH]n1)c1ccccc1F do in these assays?
GAA850 FXN act: 2; DAX1 inh-1: 2; hgDAF12 agonist: 12*; hcDAF-12 act: 2; ssDAF12 agonist: -1

How did O=C(CCO)c1ccc(O)cc1 do in these assays?
GAA850 FXN act: 1; DAX1 inh-1: 1; DAX1 inh-2: 4.3*; hgDAF12 agonist: 3; hcDAF-12 act: -1; ssDAF12 agonist: -1

Results for COC(=O)c1ccc2nc(C)c(C)nc2c1 ?
GAA850 FXN act: -2; DAX1 inh-1: 0; DAX1 inh-2: 0; hgDAF12 agonist: 3; hcDAF-12 act: 1; ssDAF12 agonist: -1

Results for CCCCN1C(=O)N2Cc3cc(OC)ccc3C2CS1(=O)=O (stereo unspecified) ?
DAX1 inh-1: 1; hgDAF12 agonist: 11*; hcDAF-12 act: 5.6*; ssDAF12 agonist: -1

How did NCC(c1ccco1)c1c[nH]c2ccccc12 (stereo unspecified) do in these assays?
GAA850 FXN act: -1; DAX1 inh-1: 0; DAX1 inh-2: -1; hgDAF12 agonist: -1; hcDAF-12 act: 6.1*; ssDAF12 agonist: 0

How did COc1cccc(C(O)c2nc(-c3cccc(CO)c3)cs2)c1 (stereo unspecified) do in these assays?
GAA850 FXN act: 0; DAX1 inh-1: 0; hgDAF12 agonist: -2; hcDAF-12 act: -1; ssDAF12 agonist: -1

What do the screens show for `COc1ccc(C(=O)/C=C2\C(=O)Nc3ccc(Br)cc32)cc1`?
GAA850 FXN act: 2; DAX1 inh-1: -1; DAX1 inh-2: 0; hgDAF12 agonist: 1; hcDAF-12 act: 0; ssDAF12 agonist: -1

What do the screens show for `COc1ccc(Cc2nc3ccc(C(=O)NCCSC)cc3o2)cc1`?
GAA850 FXN act: 6; DAX1 inh-1: 0; DAX1 inh-2: 1; hgDAF12 agonist: 7; hcDAF-12 act: 2; ssDAF12 agonist: -1

What do the screens show for `CCc1ccc(CCNC(=O)OCCCN2CCC3(CCC(c4ccccc4)CC3)C2=O)cc1` (stereo unspecified)?
DAX1 inh-1: -3; hgDAF12 agonist: -6; hcDAF-12 act: -2; ssDAF12 agonist: -2

What do the screens show for `Cc1cc(/C=C(\C#N)C(=O)NCc2cccs2)c(C)n1-c1ccccc1F`?
GAA850 FXN act: 6; DAX1 inh-1: 1; DAX1 inh-2: 3; hgDAF12 agonist: 7; hcDAF-12 act: 4; ssDAF12 agonist: 1.1*

Results for COc1ccc(CNS(=O)(=O)/C=C/c2cc(C)ccc2CNC(=O)OC(C)(C)C)cc1 ?
DAX1 inh-1: -2; hgDAF12 agonist: -5; hcDAF-12 act: -4; ssDAF12 agonist: -2

How did COC(=O)CC1(c2ccc(OC)cc2)C(=O)c2ccccc2C1=O do in these assays?
GAA850 FXN act: -1; DAX1 inh-1: 0; DAX1 inh-2: 7.1*; hgDAF12 agonist: 0; hcDAF-12 act: 1; ssDAF12 agonist: -2

How did CSc1ccc(C=NNC(=O)c2cc(-c3ccc(Cl)cc3)n[nH]2)cc1 do in these assays?
DAX1 inh-1: -2; hgDAF12 agonist: 4; hcDAF-12 act: 2; ssDAF12 agonist: -1
